Screens from PubChem.
Rows were chosen to be rich in hits. Some 4.7% of all compounds tested hit in one or more screens of this group.
D1 antag: Antagonist of Human D 1 Dopamine Receptor: qHTS; D(1A) dopamine receptor (Homo sapiens), P21728; activity change, negative = inhibition, % at 10 µM; HEK293 TREx D1 cells, calcium flux, dopamine EC80; stronger effect = lower value; 360,000 tested, 3.2% active; in the data active means activity change below about -30%; further: on the % scale 0 is the no-effect control and ±100 the full control effect
Target sequence (P21728 whole entry, looked up): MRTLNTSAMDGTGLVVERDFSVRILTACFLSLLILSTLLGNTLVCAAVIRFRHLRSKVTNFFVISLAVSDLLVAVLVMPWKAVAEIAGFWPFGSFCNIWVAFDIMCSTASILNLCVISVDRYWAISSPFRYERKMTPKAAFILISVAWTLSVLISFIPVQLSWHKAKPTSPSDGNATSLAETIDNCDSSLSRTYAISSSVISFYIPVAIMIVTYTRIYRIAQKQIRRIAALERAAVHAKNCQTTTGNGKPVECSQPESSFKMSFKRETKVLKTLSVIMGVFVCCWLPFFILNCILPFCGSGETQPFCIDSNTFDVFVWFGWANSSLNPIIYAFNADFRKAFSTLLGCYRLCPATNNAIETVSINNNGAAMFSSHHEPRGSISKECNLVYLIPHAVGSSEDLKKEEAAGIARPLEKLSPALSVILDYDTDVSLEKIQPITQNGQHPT
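Kinetic fluorescence of a calcium dye serves as the read-out. D1-expressing Hek293 Trex cells, induced overnight at 30 C, are exposed to compound for 180 s before an EC80 dopamine addition, then read 180 s further.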
D1 potentiator: Potentiators of Human D1 Dopamine Receptor: qHTS; D(1A) dopamine receptor (Homo sapiens), P21728; HEK293 TREx D1 cells, calcium flux, dopamine EC20 potentiation; potentiation, % at 10 µM; 360,000 tested, 0.036% active; AID 504651, 2011; in the data active means potentiation above about 30%; further: 0% is about no effect
D1 agonist: Allosteric Agonists of the Human D1 Dopamine Receptor: qHTS | D(1A) dopamine receptor (Homo sapiens), P21728 | HEK293 T-REx D1 cells, calcium flux, agonist mode | activation, % at 2 µM | 360,000 tested, 1% active | AID 504660, 2011; in the data active means activation above about 30%; further: 0% is about no effect
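Inducible HEK293 T-REx D1 cells, force-coupled to calcium signalling, were plated at 4000 cells/well with tetracycline and held overnight at 30 C. After no-wash calcium dye loading, compound-evoked calcium rise over 180 s flagged agonists.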
TRHR enhancer-1: qHTS for Small Molecule Agonists and Allosteric Enhancers of Human TRH Receptor: Primary Screen for Enhancers. Thyrotropin-releasing hormone receptor (Homo sapiens), P34981. 360,000 tested, 0.66% active. TRHR cells, fluo-8 calcium fluorescence, EC20 TRH enhancement. enhancement, % at 2 µM; in the data active means enhancement above about 30%; further: 0% is about no effect
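TRHR-expressing cells loaded with fluo-8 calcium dye were read kinetically (ex 480/em 530) during compound addition, then stimulated with an EC20 of TRH (10 nM final). Enhancement of the Gq-mediated intracellular calcium response was scored.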
TRHR agonist-1: qHTS for Small Molecule Agonists and Allosteric Enhancers of Human TRH Receptor: Primary Screen for Agonists. Thyrotropin-releasing hormone receptor (Homo sapiens), P34981. TRHR cells, calcium flux fluo-8, FDSS agonist mode. activation, % at 2 µM. 360,000 tested, 0.18% active; in the data active means activation above about 30%; further: 0% is about no effect
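Steps: seed TRHR cells overnight; add fluo-8 no-wash Ca dye, RT 30 min–1.5 h; record 10 s baseline; pin-transfer compounds; monitor fluorescence 1 cycle/s for the agonist window. Calcium increases flag candidate agonists.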
TRHR enhancer-2: qHTS for Small Molecule Agonists and Allosteric Enhancers of Human TRH Receptor: Confirmation Screen for Enhancers | shares compounds with TRHR enhancer-1 | TRH receptor cell assay, enhancer confirmation qHTS | activity change, negative = inhibition, % at 46.1 µM | 970 tested, under 10 active;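 further: compound effect scored on response to added TRH at EC20 of 10 nM; 0% is about no effect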
TRHR agonist-2: qHTS for Small Molecule Agonists and Allosteric Enhancers of Human TRH Receptor: Confirmation Screen for Agonists; shares compounds with TRHR enhancer-1; TRHR-expressing cells, agonist activation read-out; Potency, µM (top dose mostly 46.1 µM), for inactives: top-dose activation, usual class: activators; 970 tested, 8% active; further: potency means the concentration at half of the fitted maximal effect; 0% is about no effect; nearly all actives have a fitted effect of over 75% in size
Numbers without * were called inactive; ? = inconclusive; · = no result shown. Unless noted, the call rests on the fitted dose curve; in most records, active means well fitted curve in the direction sought with a large enough effect; inconclusive means small, poorly fitted or top-dose-only effect, or another doubt; inactive means no such curve, though single readings can be large; an effect the other way counts as inactive or inconclusive.

SMILES	D1 antag	D1 potentiator	D1 agonist	TRHR enhancer-1	TRHR agonist-1	TRHR enhancer-2	TRHR agonist-2
CCOCCCNC(=O)c1cc(Sc2ccc(F)cc2)nc2ccccc12	4	-4	4	49*	0	-7	3%
Oc1c(C=C2N=c3ccccc3=N2)sc(=S)n1-c1ccc(F)cc1	9	3	3	18	0	·	·
CS(=O)(=O)N1CCN(c2ccc(NC(=S)NC(=O)c3cccs3)cc2)CC1	2	-8	6	44*	-1	-5	0%
CCN(CC)c1ccc2cc(NC(=O)CCC(=O)O)c(=O)oc2c1	6	-4	56*	5	26	10	21µM*
Cc1cccc(N2CCN(C(=O)NC3CCCCC3)CC2C)c1 (stereo not drawn)	-20	2	3	42*	0	-9	2%
COc1ccccc1CNC(=O)CCC1N=C2c3ccccc3N=C(SCC(=O)Nc3ccc(F)cc3)N2C1=O (stereo not drawn)	-27	-3	-2	-6	0	·	·
CCC(C(=O)Nc1cc(C)ccc1OC)n1nnc(C(=O)OC)c1C(=O)OC (stereo not drawn)	16	1	1	0	0	·	·
CCOc1ccc(C(=O)Nc2ccc(N3CCN(C)CC3)cc2)cc1[N+](=O)[O-]	-10	0	2	63*	1	7	0%
COc1ccc(Cc2nc3ccccc3n2Cc2ccccc2C)cc1	-15	-2	23	-3	1	·	·
O=C(/C=C/c1ccc2c(c1)OCO2)c1ccco1	-1	-6	0	-4	0	·	·
CC(C)[C@H](NC(=O)c1c(F)cccc1F)C(=O)OCC(=O)NC(=O)NC1CCCC1	3	0	3	55*	-1	-3	0%
C[N+]1(CCCCCCC(=O)/C=N/O)CCCCCC1	3	-7	2	43*	2	-1	-1%
COc1cccc(-c2c(C(=O)N/N=C/c3ccncc3)nnn2-c2nonc2N)c1	7	-6	4	13	0	·	·
COc1ccc(NC(=O)CC2C(=O)N(c3cccc(C)c3)C(=O)N2Cc2cccnc2)cc1 (stereo not drawn)	3	-2	1	-2	0	·	·
COc1ccc(C(C)=O)cc1COC(=O)Cc1cc(OC)c(OC)c(OC)c1	-4	-4	7	-3	29	-4	-1%
N#C/C(=C/c1ccc(N2CCOCC2)o1)C(=O)NC1CCCCC1	-5	-5	113*	2	47*	?	21µM*
Cc1ccc(NC(=O)c2ccc(NC(=O)N3CCSc4ncccc43)cc2)c(Cl)c1	-10	-2	-1	-1	-1	·	·
COc1cc(OC)cc(C(=O)Nc2cccnc2)c1	13	6	1	50*	0	-1	3%
CCOc1ccc(S(=O)(=O)Nc2ccc3c(c2)c(C(C)=O)c(C)n3S(=O)(=O)c2ccc(OCC)cc2)cc1	16	1	0	-1	0	·	·
O=C(Cn1cnc2c(nnn2Cc2ccccc2)c1=O)N1CCN(c2ccccc2)CC1	7	-2	1	89*	-1	-4	0%
O=S(=O)(NCc1ccccc1F)NCc1ccccc1F	-25	-7	-1	58*	-1	-6	0%
O=C(CN1CCN(S(=O)(=O)c2cc(Cl)ccc2Cl)CC1)Nc1cccc(F)c1	-6	-4	4	2	0	·	·
Cc1[nH]nc2c1C(c1c[nH]c3ccccc13)C(C#N)=C(N)O2 (stereo not drawn)	-4	-5	5	51*	0	0	1%
COc1ccc(CC(=O)Oc2ccc(C#N)cc2)cc1	18	1	6	9	1	·	·
N#CC1=C(N)Oc2cc(O)c(Cl)cc2C1c1cccnc1 (stereo not drawn)	7	2	60*	-1	65*	5	?
SMILES	D1 antag	D1 potentiator	D1 agonist	TRHR enhancer-1	TRHR agonist-1	TRHR enhancer-2	TRHR agonist-2
CSc1nc(-c2ccco2)nn1C(=O)c1ccccc1	13	-3	4	18	0	·	·
NC(=O)c1c(NC(=O)CN2CCOCC2)sc2c1CCC2	9	-5	2	66*	0	-16	2%
O=S(=O)(Nc1c(Br)cc(Br)c2cccnc12)C1CCCCC1	2	8	0	-2	0	·	·
COc1ccc(Cn2nnnc2C(c2ccccc2)N2CCN(C3CCCC3)CC2)cc1 (stereo not drawn)	-6	-3	30	48*	0	-2	8%
O=C(N/N=C/c1ccc(-c2ccccc2[N+](=O)[O-])o1)c1cncc(Br)c1	-19	-4	1	1	1	·	·
COc1ccc(N2CCN(C(=O)c3cc4cc5ccc(Cl)cc5nc4o3)CC2)cc1	-11	1	0	5	0	·	·
Cc1ccccc1CN1C(=O)c2ccccc2S(=O)c2ccc(C(=O)NCc3ccc4c(c3)OCO4)cc21 (stereo not drawn)	5	-3	3	-1	0	·	·
Cc1ccccc1NC(=O)c1ccc(S(=O)(=O)N(C)C)cc1	-10	-1	2	45*	-1	-4	-1%
N#Cc1ccccc1OCc1nnc(-c2ccccc2Br)o1	19	4	0	44*	0	-18	3%
O=C(Nc1cccc(S(=O)(=O)N2CCCC2)c1)c1cccc(S(=O)(=O)N2CCOCC2)c1	-1	-2	1	-5	29	4	2%
N#CCCn1cc(CNC2CCC(O)CC2)c2ccccc21 (stereo not drawn)	6	1	-1	45*	-2	?	-1%
CC(C)CCn1c(/C=C/c2ccccc2)nc2ccccc21	-32*	-5	10	1	-1	·	·
O=C(Cc1ccc(Cl)cc1)Nc1ccccc1C(=O)N1CCCC1	6	-4	10	70*	0	?	-1%
CCOC(=O)CSc1nc2c(cnn2-c2ccc(F)cc2)c(=O)[nH]1	7	5	3	1	-1	·	·
CCn1c(/C=C/c2cc(Br)ccc2O)nc2ccccc2c1=O	5	-5	-1	11	1	·	·
CCc1ccc(CN(C)CC(O)COc2cccc3ccccc23)cc1 (stereo not drawn)	10	0	-1	42*	0	?	1%
O=C(NCc1ccc2c(c1)OCO2)c1cccc(S(=O)(=O)N2CCCCC2)c1	-16	-4	2	-17	44*	-9	2%
CCCN1C2CCCC1CC(NC(=O)c1cc(OC)cc(OC)c1)C2 (stereo not drawn)	-34*	-9	-3	0	1	·	·
